SMILES strings stand for the structures. Some compounds were tested as several samples or in several runs, with calls that do not always agree. Activity calls are given as the source filed them. The calls were made as follows: active = hit-call score of the fitted dose curve at least 0.9, where 1 is the maximum; inactive = score below 0.9.

As usually defined, the AC50 is the concentration at which the activity in the assay is half-maximal.

Signal transducer and activator of transcription 3 (Homo sapiens), sequence (P40763 whole entry, looked up): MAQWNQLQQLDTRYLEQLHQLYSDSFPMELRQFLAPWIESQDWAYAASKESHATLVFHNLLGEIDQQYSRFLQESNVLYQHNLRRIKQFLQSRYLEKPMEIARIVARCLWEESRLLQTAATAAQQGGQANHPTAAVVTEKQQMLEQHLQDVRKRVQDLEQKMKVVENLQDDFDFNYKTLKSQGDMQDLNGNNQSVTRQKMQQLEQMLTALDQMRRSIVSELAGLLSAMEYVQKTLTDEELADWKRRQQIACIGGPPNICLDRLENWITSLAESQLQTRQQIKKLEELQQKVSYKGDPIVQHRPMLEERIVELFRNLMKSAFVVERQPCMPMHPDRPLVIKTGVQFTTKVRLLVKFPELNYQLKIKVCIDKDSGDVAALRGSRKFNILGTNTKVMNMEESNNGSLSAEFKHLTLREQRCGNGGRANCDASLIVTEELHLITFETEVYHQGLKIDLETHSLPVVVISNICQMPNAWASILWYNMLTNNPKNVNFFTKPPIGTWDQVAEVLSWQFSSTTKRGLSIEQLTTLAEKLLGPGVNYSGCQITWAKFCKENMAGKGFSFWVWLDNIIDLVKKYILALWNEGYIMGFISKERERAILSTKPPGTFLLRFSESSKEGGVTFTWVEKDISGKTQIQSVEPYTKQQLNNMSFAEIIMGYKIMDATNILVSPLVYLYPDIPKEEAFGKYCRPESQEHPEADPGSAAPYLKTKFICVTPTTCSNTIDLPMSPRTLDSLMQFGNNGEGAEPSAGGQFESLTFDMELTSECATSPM

The target in the assay is Signal transducer and activator of transcription 3 (Homo sapiens) (UniProt P40763). The experiment in a line: ATG_STAT3_CIS: Attagene CIS-FACTORIAL HepG2 Assay for human Signal Transducer and Activator of Transcription 3 (STAT3) (AID 2282963). The following applies: HepG2, Attagene cis-factorial STAT3 reporter transcription; actives raise or lower the signal. Here is the method:
ATG_CIS is a cell-based, multiplexed-readout assay that uses HepG2, a human liver cell line, with measurements taken at 24 hours after chemical dosing in a 24-well plate.ATG_STAT3_CIS is one of 52 assay component(s) measured or calculated from the ATG_CIS assay. It is designed to make measurements of mRNA induction, a form of inducible reporter, as detected with fluorescence intensity signals by Reverse transcription polymerase chain reaction (RT-PCR) and Capillary electrophoresis technology.Data from the assay component ATG_STAT3_CIS was analyzed into 1 assay endpoint. This assay endpoint, ATG_STAT3_CIS, was analyzed with bidirectional fitting relative to DMSO as the negative control and baseline of activity. Using a type of inducible reporter, measures of mRNA for gain or loss-of-signal activity can be used to understand the reporter gene at the transcription factor-level as they relate to the gene STAT3. Furthermore, this assay endpoint can be referred to as a primary readout, because this assay has produced multiple assay endpoints where this one serves a reporter gene function. To generalize the intended target to other relatable targets, this assay endpoint is annotated to the dna binding intended target family, where the subfamily is stat protein.
Human liver HepG2 cells are transiently transfected with multiple reporter transcription units (MRTUs) in 6-well plates using FuGene 6 reagent (Roche; 3 ml FuGene/1 mg DNA). The MRTU constructs are regulated by a cis-regulating element (promoter). […] A major difference between the CIS and TRANS system is that in CIS activities of endogenous TFs are measured, whereas the TRANS assay evaluates changes in activities of exogenous, chimeric NR-Gal4 proteins. […] At the end of 24 hour incubation, total RNA was isolated using TriZol reagent (Invitrogen). The isolated RNA is then reverse-transcribed using oligo(dT) primer and Mo-MLV reverse transcriptase (Invitrogen) with DNAse I (Ambion) treatment for 30 min. The one-tenth of the produced cDNA was amplified by PCR using Taq DNA polymerase (Invitrogen) and two reporter sequence-specific primers. The PCR products were fluorescently labeled by primer extension with 6-arboxyfluorescein (6-FAM) 5'-labeled reporter sequence-specific primer (2 min at 95 C, 20 s at 68 C and 10 min at 72 C) and these products were digested with 5U of HpaI (New England Biolabs) for 2h at 37 C. The fragments were purified using Qiaquick PCR columns (Qiagen), analyzed on an ABI 3130xL genetic analyzer (Applied Biosystems) with peak positions identified by using a set of X-rhodamine (ROX)-labeled MapMarker1000 molecular weight standards (BioVentures). The raw capillary electrophoresis data was processed using Attagraph software (Attagene).
For `COP(=O)(OC)OC(Br)C(Cl)(Cl)Br` (stereo not given), the result was inactive. On the same count and under the same terms, with `CCCSP(=O)(OCC)Oc1ccc(Br)cc1Cl` (stereo not given) the entry was “inactive”; with `CC(C)N(C(=O)SCC(Cl)=C(Cl)Cl)C(C)C`, “inactive”. With `CCc1cnc(C2=NC(C)(C(C)C)C(=O)N2)c(C(=O)O)c1` (stereo not given), the result was inactive. `CNC(=O)ON=C(C)SC`: the call was inactive. The same measure, in the same setting: in the case of `CCOP(=O)(NC(C)C)Oc1ccc(SC)c(C)c1` (stereo not given) it was “inactive”; in that of `CC[C@H](C)[C@H]1O[C@]2(C=C[C@@H]1C)C[C@@H]1C[C@@H](C/C=C(\C)[C@@H](O[C@H]3C[C@H](OC)[C@@H](O[C@H]4C[C@H](OC)[C@@H](NC)[C@H](C)O4)[C@H](C)O3)[C@@H](C)/C=C/C=C3\CO[C@@H]4[C@H](O)C(C)=C[C@@H](C(=O)O1)[C@]34O)O2`, “inactive”. Same read-out and setting: with `COc1cc(OC)nc(Sc2cccc(Cl)c2C(=O)O)n1` the entry was “inactive”; with `CC(Oc1cccc(Cl)c1)C(=O)O` (stereo not given), “inactive”; with `CCCOc1nn(C(=O)NS(=O)(=O)c2ccccc2C(=O)OC)c(=O)n1C`, “inactive”. With `CCOP(=S)(OCC)OC(Cl)C(Cl)(Cl)Cl` (stereo not given), the outcome was inactive. Consider `CCC(=NOC/C=C/Cl)C1=C(O)CC(C2CCOCC2)CC1=O` (stereo not given), for which the compound was classed as inactive.

Turning to `CCc1cccc(C)c1N(C(=O)CCl)C(C)COC` (stereo not given), the outcome was inactive. As to `CCOP(=O)(SC(C)CC)N1CCSC1=O` (stereo not given), the compound was classed as inactive. For `CN(C)NC(=O)CCC(=O)O`, the compound was classed as inactive. Consider `CCOC(=O)COc1cc(-c2nn(C)c(OC(F)F)c2Cl)c(F)cc1Cl`, for which the result was inactive.

As to `CC(C1CC1)C(O)(Cn1cncn1)c1ccc(Cl)cc1` (stereo not given), the call was inactive. Turning to `C[Si](Cn1cncn1)(c1ccc(F)cc1)c1ccc(F)cc1`, the compound was classed as inactive. Same read-out and setting: with `CC(=NC#N)N(C)Cc1ccc(Cl)nc1` the entry was “inactive”. Still for that read-out and setting: in the case of `CCCCOC(=O)[C@@H](C)Oc1ccc(Oc2ccc(C#N)cc2F)cc1` it was “inactive”. Consider `O=[N+]([O-])c1cc(C(F)(F)F)c(Cl)c([N+](=O)[O-])c1Nc1ncc(C(F)(F)F)cc1Cl`, for which the AC50 is 19.1 µM (active) and the compound was classed as inactive. Consider `CCOP(=O)(OCC)Oc1cc(C)nc(C(C)C)n1`, for which the compound was classed as inactive. Consider `Cc1nn(-c2cc(NS(C)(=O)=O)c(Cl)cc2Cl)c(=O)n1C(F)F`, for which the call was inactive. The same measure, in the same setting: in the case of `COc1ccc(C(=CC(=O)N2CCOCC2)c2ccc(Cl)cc2)cc1OC` it was “inactive”.

In the case of `CCC(CC)Nc1c([N+](=O)[O-])cc(C)c(C)c1[N+](=O)[O-]`, the result was inactive. Same read-out and setting: in the case of `FC(F)C(F)(F)OCC(Cn1cncn1)c1ccc(Cl)cc1Cl` (stereo not given) it was “inactive”; in that of `C#CC(C)(C)NC(=O)c1cc(Cl)cc(Cl)c1`, “inactive”.

As to `O=C(O)c1cc(Oc2ccc(C(F)(F)F)cc2Cl)ccc1[N+](=O)[O-]`, the compound was called inactive.

With `C[N+]1(C)CCCCC1`, the outcome was inactive.

`CCCCOC(=O)c1ccccc1C(=O)O`: the compound was classed as inactive.

As to `CSc1nnc(C(C)(C)C)c(=O)n1N`, the compound was classed as inactive. On to `CC1=NNC(=O)N(/N=C/c2cccnc2)C1`, for which the outcome was inactive. On to `CNC(=O)ON=C(SC)C(=O)N(C)C`, for which the call was inactive.

As for `C#CCC1=C(C)C(OC(=O)C2C(C=C(C)C)C2(C)C)CC1=O` (stereo not given), the compound was called inactive.

As for `CC(C)[C@H](C(=O)O[C@H](C#N)c1cccc(Oc2ccccc2)c1)c1ccc(Cl)cc1`, the call was inactive. `CCOP(=S)(OCC)Oc1ccc2c(C)c(Cl)c(=O)oc2c1`: the compound was called inactive. Still for that read-out and setting: in the case of `O=c1ccc(=O)[nH][nH]1` it was “inactive”; in that of `CN(C)C(=O)Nc1cccc(C(F)(F)F)c1`, “inactive”; in that of `CCNc1nc(Cl)nc(NC(C)(C)C#N)n1`, “inactive”.
